Assay results: PubChem BioAssay (Tox21)
A number with no mark means an inactive call. Records with an inconclusive call do not appear. Entries that show only a call come without a potency. The source made the active and inactive calls. Unless noted, calls follow the shape of the dose curve; as a rule, active = well fitted curve in the direction sought with a large enough effect in the repeat runs; inconclusive = weak or mixed curves; inactive = no such curve, though single readings can be large; an effect the other way counts as inactive or inconclusive.

Experiments:
[1] = A CellTox Green Cytotoxicity Assay to monitor cytotoxicity in HEK293 cells - 32 hour (AID 1224881); also: nearly all actives have a fitted effect of over 40% in size
Procedure, shortened: (§1)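 Dead-cell fluorescence measured kinetically: asymmetric cyanine dye, HEK293, 600 cells/well, 5 h settle, 23 nL cpd/DMSO, 37 C, reads 0–40 h every 8 h.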

[2] = A CellTox Green Cytotoxicity Assay to monitor cytotoxicity in HepG2 cells - 0 hour (AID 1224882); also: nearly all actives have a fitted effect of over 35% in size
Procedure, shortened: (§2)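 First, HepG2 cells (600/well) mixed with reagent were plated; second, after 5 h at 37 C they received compounds via pintool; third, fluorescence was measured at 0 h through 40 h at 8 h intervals.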

[3] = A CellTox Green Cytotoxicity Assay to monitor cytotoxicity in HepG2 cells - 32 hour (AID 1224883); also: nearly all actives have a fitted effect of over 50% in size; also: potency is read from the fitted curve at half-maximal effect
Procedure, shortened: as §2

[4] = A CellTox Green Cytotoxicity Assay to monitor cytotoxicity in HEK293 cells - 8 hour (AID 1224884); also: nearly all actives have a fitted effect of over 35% in size
Procedure, shortened: as §1

[5] = qHTS RealTime-Glo MT Cell Viability Assay in HepG2 cells - 16 hour (AID 1224885); also: nearly all actives have a fitted effect of over 50% in size
Procedure, shortened: (§3)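 Luminescence read-out: viable HepG2 cells reduce a prosubstrate to a NanoLuc substrate, giving a signal proportional to live cell number. Reads taken at 0, 8, 16, 24, 32 and 40 h of compound exposure at 37 C.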

[6] = qHTS RealTime-Glo MT Cell Viability Assay in HEK293 cells - 8 hour (AID 1224887); also: nearly all actives have a fitted effect of over 50% in size; also: potency is read from the fitted curve at half-maximal effect
Procedure, shortened: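 600 HEK293 cells per well, dispensed already mixed with RealTime-Glo MT reagents. Compound dosing came 5 h later. The same wells were read for luminescence at 0, 8, 16, 24, 32 and 40 h of exposure at 37 C.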

[7] = A CellTox Green Cytotoxicity Assay to monitor cytotoxicity in HEK293 cells - 16 hour (AID 1224888); also: nearly all actives have a fitted effect of over 35% in size
Procedure, shortened: as §1

[8] = qHTS RealTime-Glo MT Cell Viability Assay in HepG2 cells - 0 hour (AID 1224889); also: nearly all actives have a fitted effect of over 50% in size
Procedure, shortened: as §3

[9] = A CellTox Green Cytotoxicity Assay to monitor cytotoxicity in HepG2 cells - 8 hour (AID 1224890); also: nearly all actives have a fitted effect of over 45% in size
Procedure, shortened: as §2

[10] = qHTS assay to identify small molecule antagonists of the androgen receptor (AR) signaling pathway using the MDA cell line in the presence of 0.5 nM R1881 - cell viability counter screen (AID 1259242); also: nearly all actives have a fitted effect of over 45% in size
Procedure, shortened: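 qHTS format. MDA-kb2 (MMTV-luc, AR/GR responsive) + cpd + 0.5 nM R1881 final, 16 hr 37C/0% CO2 → CellTiter-Fluor 30 min → fluorescence intensity.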

[11] = target: Androgen receptor (Homo sapiens) (UniProt P10275); experiment: qHTS assay to identify small molecule antagonists of the androgen receptor (AR) signaling pathway using the MDA cell line in the presence of 0.5 nM R1881 (AID 1259243); also: nearly all actives have a fitted effect of over 50% in size
Chain of Androgen receptor (Homo sapiens) (P10275 whole entry, looked up): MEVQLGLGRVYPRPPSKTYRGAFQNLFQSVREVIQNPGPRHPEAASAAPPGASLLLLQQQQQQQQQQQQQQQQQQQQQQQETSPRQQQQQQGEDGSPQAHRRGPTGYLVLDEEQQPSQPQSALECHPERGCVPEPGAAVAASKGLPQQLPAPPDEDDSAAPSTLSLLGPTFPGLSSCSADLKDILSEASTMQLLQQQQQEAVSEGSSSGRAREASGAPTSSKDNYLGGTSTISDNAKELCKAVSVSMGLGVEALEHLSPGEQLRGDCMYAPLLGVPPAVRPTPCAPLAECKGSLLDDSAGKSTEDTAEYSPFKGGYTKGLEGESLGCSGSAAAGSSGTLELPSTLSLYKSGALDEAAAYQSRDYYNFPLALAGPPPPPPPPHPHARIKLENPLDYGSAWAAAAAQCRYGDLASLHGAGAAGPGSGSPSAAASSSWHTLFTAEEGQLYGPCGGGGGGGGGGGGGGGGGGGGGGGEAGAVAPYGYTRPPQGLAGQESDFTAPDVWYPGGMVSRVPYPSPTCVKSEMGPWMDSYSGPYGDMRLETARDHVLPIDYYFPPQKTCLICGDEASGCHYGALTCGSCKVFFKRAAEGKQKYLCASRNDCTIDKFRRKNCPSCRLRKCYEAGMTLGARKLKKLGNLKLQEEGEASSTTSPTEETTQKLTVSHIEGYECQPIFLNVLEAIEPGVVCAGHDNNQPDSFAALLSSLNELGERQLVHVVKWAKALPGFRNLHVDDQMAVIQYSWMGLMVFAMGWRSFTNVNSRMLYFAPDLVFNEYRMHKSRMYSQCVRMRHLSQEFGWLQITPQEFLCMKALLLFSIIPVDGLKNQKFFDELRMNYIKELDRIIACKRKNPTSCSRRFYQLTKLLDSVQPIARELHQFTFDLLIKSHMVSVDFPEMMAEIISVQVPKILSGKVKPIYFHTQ
Procedure, shortened: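 Antagonist mode quantitative HTS in MDA-kb2 MMTV-luciferase cells, agonist R1881 at 0.5 nM final, 16 hr exposure at 37C and 0% CO2, luminescent detection.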

[12] = target: Estrogen receptor (Homo sapiens) (UniProt P03372); experiment: qHTS assay to identify small molecule antagonists of the estrogen receptor alpha (ER-alpha) signaling pathway using the BG1 cell line in the presence of 0.1 nM 17-beta-estradiol (AID 1259244); also: nearly all actives have a fitted effect of over 50% in size
Chain of Estrogen receptor (Homo sapiens) (P03372 whole entry, looked up): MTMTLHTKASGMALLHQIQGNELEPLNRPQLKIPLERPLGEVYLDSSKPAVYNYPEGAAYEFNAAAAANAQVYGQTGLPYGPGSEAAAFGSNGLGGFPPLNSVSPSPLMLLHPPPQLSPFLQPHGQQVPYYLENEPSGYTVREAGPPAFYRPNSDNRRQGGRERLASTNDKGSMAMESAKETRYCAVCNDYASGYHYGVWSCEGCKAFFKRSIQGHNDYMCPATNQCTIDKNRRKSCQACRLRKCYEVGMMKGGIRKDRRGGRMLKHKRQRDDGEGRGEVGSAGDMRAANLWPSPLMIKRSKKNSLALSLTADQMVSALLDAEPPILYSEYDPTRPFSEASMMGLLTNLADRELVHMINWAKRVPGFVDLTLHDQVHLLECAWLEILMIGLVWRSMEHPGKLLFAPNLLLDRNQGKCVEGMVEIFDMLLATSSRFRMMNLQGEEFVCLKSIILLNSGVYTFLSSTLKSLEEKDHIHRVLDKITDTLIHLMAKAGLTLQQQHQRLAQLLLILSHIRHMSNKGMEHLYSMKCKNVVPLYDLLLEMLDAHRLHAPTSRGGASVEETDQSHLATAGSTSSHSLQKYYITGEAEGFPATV
Procedure, shortened: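 Reporter is a stably transfected luciferase under four estrogen responsive elements in VM7Luc4E2 cells expressing native full-length ER-alpha; inhibition of 0.1 nM (final) 17beta-estradiol-driven signal over 22 h is read by luminescence.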

[13] = qHTS assay to identify small molecule HDAC inhibitors (AID 1259364); also: potency is read from the fitted curve at half-maximal effect;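 also: wild-type HCT-116 cells with endogenous class I/II HDAC activity; nearly all actives have a fitted effect of over 45% in size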
Procedure, shortened: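 Quantitative high-throughput format: overnight-seeded HCT-116 cells got compounds for 2 hr at 37C; HDAC-Glo I/II reagent added, 30 min RT, luminescence measured.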

[14] = qHTS assay to identify small molecule HDAC inhibitors - cell viability counter screen (AID 1259365)
Procedure, shortened: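 After overnight seeding at 1,500 cells per well, wild-type HCT-116 cultures took up compounds in DMSO for 2hr at 37 C. Viable cell content came from luminescence with CellTiter-Glo.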

[15] = qHTS assay to identify small molecule agonists of the sonic hedgehog signaling (Shh) pathway - cell viability counter screen (AID 1259366); also: nearly all actives have a fitted effect of over 50% in size; also: potency is read from the fitted curve at half-maximal effect
Procedure, shortened: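 Same-well cytotoxicity read. Gli1-Luc reporter 3T3 cells; compounds 24hr, 37C/5% CO2; CellTiter-Fluor fluorescence.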

[16] = qHTS assay to identify small molecule antagonists of the sonic hedgehog signaling (Shh) pathway - cell viability counter screen (AID 1259367); also: nearly all actives have a fitted effect of over 55% in size; also: potency is read from the fitted curve at half-maximal effect
Procedure, shortened: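 Tox21 library chemicals were tested on a Gli1-Luc NIH/3T3 clone (2,000 cells/well) stimulated by conditioned medium; viability was quantified as fluorescence from CellTiter-Fluor reagent added at 23 hr.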

[17] = qHTS assay to identify small molecule agonists of the sonic hedgehog signaling (Shh) pathway (AID 1259368; calls by dose curve;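 also: NIH/3T3-derived 3T3Gli1-Luc cells carrying a stable Gli1-driven firefly luciferase reporter; series mostly up to about 92 µM; nearly all actives have a fitted effect of over 15% in size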)
Procedure, shortened: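 Quantitative high-throughput format using a Gli1-driven firefly luciferase reporter line derived from NIH/3T3 cells. After a 24 hr compound treatment at 37 C and 5% CO2, luminescence reported Gli1 response element activity.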

[18] = qHTS assay to identify small molecule antagonists of the estrogen receptor alpha (ER-alpha) signaling pathway using the BG1 cell line in the presence of 0.1 nM 17-beta-estradiol - cell viability counter screen (AID 1259241); also: nearly all actives have a fitted effect of over 40% in size
Procedure, shortened: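 Estradiol-stimulated (0.1 nM) VM7Luc4E2 cells exposed to compounds 22 hr; viability measured by fluorescence of cleaved CellTiter-Fluor substrate after 30 min.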

[19] = qHTS assay to identify small molecule phospholipidosis (PLD) inducers (AID 1259344; active = well fitted curve in the direction sought with a large enough effect; an effect the other way counts as inactive or inconclusive)
Procedure, shortened: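 Image-based: LipidTOX Red pit count/intensity per well and per cell; HepG2, 24 h compound at 37 C, PFA fixation, Hoechst counterstain.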

| SMILES | Potency [1] | Potency [2] | Potency [3] | Potency [4] | outcome [5] | Potency [6] | Potency [7] | Potency [8] | Potency [9] | outcome [10] | Potency [11] | Potency [12] | Potency [13] | outcome [14] | Potency [15] | Potency [16] | Potency [17] | Potency [18] | PLD induction [19] | outcome [19] |
| --- | --- | --- | --- | --- | --- | --- | --- | --- | --- | --- | --- | --- | --- | --- | --- | --- | --- | --- | --- | --- |
| CCOC(=O)c1cc(=O)c2c(OCC(COc3cccc4oc(C(=O)OCC)cc(=O)c34)OC(=O)[C@@H](N)CCCCN)cccc2o1 | inactive | inactive | inactive | inactive | inactive | inactive | inactive | inactive | inactive | inactive | inactive | inactive | inactive | inactive | inactive | inactive | inactive |  |  |  |
| CN1CCC[C@@H]1Cc1c[nH]c2ccc(CCS(=O)(=O)c3ccccc3)cc12 | inactive | inactive | inactive | inactive | inactive | inactive | inactive | inactive | inactive | inactive |  |  | inactive | inactive |  | inactive | inactive | inactive |  |  |
| NC(=O)Cc1cccc(C(=O)c2ccccc2)c1N | inactive | inactive | inactive | inactive | inactive | inactive | inactive | inactive | inactive | inactive |  |  | inactive | inactive |  |  | inactive | inactive | -0.295% [at 7.66 µM] |  |
| CCCCOc1cc(C(=O)NCCN(CC)CC)c2ccccc2n1 | inactive | inactive | 23.9 µM (active) | inactive | inactive |  | inactive | inactive | inactive | inactive |  |  | inactive | inactive |  | inactive | inactive | inactive |  |  |
| CC(=O)Oc1cc(C(C)C)c(OCCN(C)C)cc1C | inactive | inactive | inactive | inactive | inactive |  | inactive | inactive | inactive | inactive |  |  | inactive | inactive |  | inactive | inactive | inactive |  | inactive |
| COC(=O)/C=C(/C)N | inactive | inactive | inactive | inactive | inactive | inactive |  | inactive | inactive | inactive | inactive | inactive | inactive | inactive | inactive | inactive | inactive |  |  |  |
| CCCCc1ccc2nc(NC(=O)OC)[nH]c2c1 | inactive | inactive | inactive | inactive | inactive | inactive |  | inactive | inactive | inactive | inactive | inactive | 10.6 µM (active) | inactive | inactive |  | inactive |  |  | inactive |
| CC(=O)N[C@@H](CC(C)C)C(=O)O | inactive | inactive | inactive | inactive | inactive | inactive | inactive | inactive | inactive | inactive |  | inactive | inactive | inactive | inactive |  | inactive | inactive |  | inactive |
| CCCCCCCCCC/C=C/C#N | inactive | inactive | inactive | inactive | inactive | inactive | inactive | inactive | inactive | inactive |  | inactive | inactive | inactive | inactive | inactive |  | inactive |  |  |
| COc1ccc(Nc2ccc(OC)cc2)cc1 | inactive | inactive | inactive | inactive | inactive | 14.1 µM (active) | inactive | inactive | inactive | inactive |  | inactive | 27.8 µM (active) | inactive | inactive | inactive | inactive | inactive |  |  |
| O=c1[nH]c(=O)n([C@H]2C[C@H](O)[C@@H](CO)O2)cc1C(F)(F)F | inactive | inactive | inactive | inactive | inactive | inactive | inactive | inactive | inactive | inactive |  | inactive | inactive | inactive | inactive | inactive |  |  |  | inactive |
| CCN(CCCc1ccccc1)CCCc1ccccc1 | inactive | inactive | inactive | inactive | inactive | inactive |  | inactive | inactive | inactive |  | inactive | inactive | inactive | inactive | inactive | inactive | inactive |  | inactive |
| CCCCNc1ccc(C(=O)OCCN(CC)CC)cc1 | inactive | inactive | inactive | inactive | inactive | inactive | inactive | inactive | inactive | inactive |  | inactive | inactive | inactive | inactive |  | inactive |  |  |  |
| CC(C)O | inactive | inactive | inactive | inactive | inactive | inactive | inactive | inactive | inactive | inactive |  |  | inactive | inactive |  |  |  | inactive |  | inactive |
| CC(C)CC(=O)OCc1ccccc1 | inactive | inactive | inactive | inactive | inactive | inactive | inactive | inactive | inactive | inactive |  | inactive | inactive | inactive | inactive | inactive | inactive | inactive |  |  |
| CC1CN(c2ccccc2)NC1=O (centres undefined) | inactive | inactive | inactive | inactive | inactive | inactive | inactive | inactive | inactive | inactive |  |  | 24.3 µM (active) | inactive | inactive | inactive | inactive |  |  |  |
| CCN(O)CC | inactive | inactive | inactive | inactive | inactive | inactive | inactive | inactive | inactive | inactive |  |  | 26.7 µM (active) | inactive | 30 µM (active) | 21.2 µM (active) |  | inactive |  |  |
| CCCCCCn1c(=O)c2c(ncn2C)n(C)c1=O | inactive | inactive | inactive | inactive |  | inactive | inactive | inactive | inactive | inactive | inactive | inactive | inactive | inactive | inactive | inactive | inactive | inactive |  |  |
